Measurements taken from the supplement of paper PMC4840960.
Where a name gives a salt, the structure may show the parent alone. ± gives the standard deviation of the averaged measurements.

Tests used:
[1] = test system: E18 rat cortical neuron-glia co-culture; assay: fiber score / MBP score (myelination specific beyond OL differentiation) (ratio); higher = more myelination-specific MBP alignment; conditions: treatment time: 8 days (DIV5-DIV13)
Procedure, shortened: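 Papain-dissociated primary E18 rat cortical co-cultures, plated at 20,000 cells/well on poly-d-lysine/laminin 96-well plates, were exposed to library compounds at 1 or 5 µM in myelination medium between DIV5 and DIV13. Following fixation in 4 % paraformaldehyde, cultures were stained for MBP, Olig2 and DAPI, and four 10X fields per well were analysed in duplicate wells. Values are the ratio of fiber score (continuous MBP fiber length per Olig2+ nucleus) to MBP score (thresholded MBP area × intensity per Olig2+ nucleus).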

[2] = test system: E18 rat cortical neuron-glia co-culture; assay: myelination (MBP fiber length per Olig2+ nucleus), % of 1 µM DAPT response (DMSO = 0) (% of DAPT); higher = more myelination, active = 50 or more; conditions: treatment time: 8 days (DIV5-DIV13)
Procedure, shortened: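 Myelination, expressed as continuous straight MBP fiber length per Olig2+ nucleus, was normalised to 0.1 % DMSO as 0 and a 1 µM positive control as 100. The cultures were primary E18 rat cortical co-cultures dissociated with papain and plated at 20,000 cells/well on poly-d-lysine/laminin-coated 96-well plates. They received library compounds at 1 or 5 µM in myelination medium between DIV5 and DIV13. Analysis covered four 10X fields per well in duplicate wells after 4 % paraformaldehyde fixation and immunostaining for MBP and Olig2 with DAPI.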

## O=C(NCCN1CCOCC1)c1ccc(Cl)cc1 [Moclobemide]
[1]; 1 µM
  fiber score / MBP score: 0.601
[1]; 5 µM
  fiber score / MBP score: 0.881
[2]; 1 µM
  myelination: -22.1 (inactive)
[2]; 5 µM
  myelination: -5.22 (inactive)

## CN1CCC(=C2c3ccccc3CC(=O)c3sccc32)CC1 [Ketotifen]
[1]; 1 µM
  fiber score / MBP score: 1.03
[1]; 5 µM
  fiber score / MBP score: 0.58
[2]; 1 µM
  myelination: -0.199 (inactive)
[2]; 5 µM
  myelination: -13.6 (inactive)

## O=C1NC(=O)C(c2ccccc2)(c2ccccc2)N1 [Phenytoin]
[1]; 1 µM
  fiber score / MBP score: 0.39
[1]; 5 µM
  fiber score / MBP score: 0.762
[2]; 1 µM
  myelination: -17.5 (inactive)
[2]; 5 µM
  myelination: -20.9 (inactive)

## CN(C)CC/C=C1/c2ccccc2COc2ccc(CC(=O)O)cc21 [Olopatadine]
[1]; 1 µM
  fiber score / MBP score: 0.791
[1]; 5 µM
  fiber score / MBP score: 0.936
[2]; 1 µM
  myelination: -7.93 (inactive)
[2]; 5 µM
  myelination: -5.94 (inactive)

## CCc1nn(CCCN2CCN(c3cccc(Cl)c3)CC2)c(=O)n1CCOc1ccccc1 [Nefazodone]
[1]; 1 µM
  fiber score / MBP score: 0.932
[1]; 5 µM
  fiber score / MBP score: 0.76
[2]; 1 µM
  myelination: 2.86 (inactive)
[2]; 5 µM
  myelination: 2 (inactive)

## C=CC[C@@H]1/C=C(\C)C[C@H](C)C[C@H](OC)[C@H]2O[C@@](O)(C(=O)C(=O)N3CCCC[C@H]3C(=O)O[C@H](/C(C)=C/[C@@H]3CC[C@@H](O)[C@H](OC)C3)[C@H](C)[C@@H](O)CC1=O)[C@H](C)C[C@@H]2OC [Tacrolimus]
[1]; 1 µM
  fiber score / MBP score: 0.687
[1]; 5 µM
  fiber score / MBP score: 0.587
[2]; 1 µM
  myelination: -24.6 (inactive)
[2]; 5 µM
  myelination: -22.8 (inactive)

## COc1c2occc2cc2ccc(=O)oc12 [Methoxsalen]
[1]; 1 µM
  fiber score / MBP score: 0.488
[1]; 5 µM
  fiber score / MBP score: 0.29
[2]; 1 µM
  myelination: -11.8 (inactive)
[2]; 5 µM
  myelination: -16.1 (inactive)

## CC1CCN(CCCC(=O)c2ccc(F)cc2)CC1 [Melperone hydrochloride]
[1]; 1 µM
  fiber score / MBP score: 0.816
[1]; 5 µM
  fiber score / MBP score: 0.519
[2]; 1 µM
  myelination: -4.39 (inactive)
[2]; 5 µM
  myelination: -12.5 (inactive)

## CC(=O)SCC(Cc1ccccc1)C(=O)NCC(=O)OCc1ccccc1 (stereo not given) [Racecadotril]
[1]; 1 µM
  fiber score / MBP score: 0.715
[1]; 5 µM
  fiber score / MBP score: 0.943
[2]; 1 µM
  myelination: -48.7 (inactive)
[2]; 5 µM
  myelination: -8.19 (inactive)

## CCCSc1ccc2[nH]c(NC(=O)OC)nc2c1 [Albendazole]
[1]; 1 µM
  fiber score / MBP score: 0.797
[1]; 5 µM
  fiber score / MBP score: 0.0787
[2]; 1 µM
  myelination: 112
[2]; 5 µM
  myelination: -37.4 (inactive)

## CN[C@H]1CC[C@@H](c2ccc(Cl)c(Cl)c2)c2ccccc21 [Sertraline]
[1]; 1 µM
  fiber score / MBP score: 0.689 ± 0.18
[1]; 5 µM
  fiber score / MBP score: 3.18
[2]; 1 µM
  myelination: -5.38 (inactive)
[2]; 5 µM
  myelination: -24.9 (inactive)

## O=C1C(CC[S+]([O-])c2ccccc2)C(=O)N(c2ccccc2)N1c1ccccc1 (stereo not given) [Sulfinpyrazone]
[1]; 1 µM
  fiber score / MBP score: 1.18
[1]; 5 µM
  fiber score / MBP score: 0.857
[2]; 1 µM
  myelination: -0.801 (inactive)
[2]; 5 µM
  myelination: -7.44 (inactive)

## O=C(C1CCCCC1)N1CC(=O)N2CCc3ccccc3C2C1 (stereo not given) [Praziquantel]
[1]; 1 µM
  fiber score / MBP score: 1.03
[1]; 5 µM
  fiber score / MBP score: 0.947
[2]; 1 µM
  myelination: 7.75 (inactive)
[2]; 5 µM
  myelination: -1.87 (inactive)

## CC(=O)/N=c1/sc(S(N)(=O)=O)nn1C [Methazolamide]
[1]; 1 µM
  fiber score / MBP score: 0.875
[1]; 5 µM
  fiber score / MBP score: 0.672
[2]; 1 µM
  myelination: -8.24 (inactive)
[2]; 5 µM
  myelination: -24.1 (inactive)

## O=C(O[C@@H]1C[C@@H]2C[C@H]3C[C@H](C1)N2CC3=O)c1c[nH]c2ccccc12 [Dolasetron]
[1]; 1 µM
  fiber score / MBP score: 0.649
[1]; 5 µM
  fiber score / MBP score: 0.701
[2]; 1 µM
  myelination: -3.78 (inactive)
[2]; 5 µM
  myelination: -14.7 (inactive)

## Nc1nnc(-c2cccc(Cl)c2Cl)c(N)n1 [Lamotrigine]
[1]; 1 µM
  fiber score / MBP score: 0.703
[1]; 5 µM
  fiber score / MBP score: 0.746
[2]; 1 µM
  myelination: -23.5 (inactive)
[2]; 5 µM
  myelination: -15.5 (inactive)

## CC1(C)S[C@@H]2[C@H](NC(=O)COc3ccccc3)C(=O)N2[C@H]1C(=O)O [Penicillin V]
[1]; 1 µM
  fiber score / MBP score: 0.881
[1]; 5 µM
  fiber score / MBP score: 0.734
[2]; 1 µM
  myelination: -3.1 (inactive)
[2]; 5 µM
  myelination: -3.83 (inactive)

## C=C1/C(=C\C=C2/CCC[C@]3(C)[C@@H]([C@H](C)/C=C/[C@@H](O)C4CC4)CC[C@@H]23)C[C@@H](O)C[C@@H]1O [Calcipotriene]
[1]; 1 µM
  fiber score / MBP score: 0.711
[1]; 5 µM
  fiber score / MBP score: 0.6
[2]; 1 µM
  myelination: -43.8 (inactive)
[2]; 5 µM
  myelination: -82.7 (inactive)

## O=C(O[C@@H]1Cc2c(O)cc(O)cc2O[C@@H]1c1cc(O)c(O)c(O)c1)c1cc(O)c(O)c(O)c1 [Epigallocatechin gallate]
[1]; 1 µM
  fiber score / MBP score: 0.732
[1]; 5 µM
  fiber score / MBP score: 1.01
[2]; 1 µM
  myelination: -23.8 (inactive)
[2]; 5 µM
  myelination: -10.9 (inactive)

## NC(=O)N1c2ccccc2C=Cc2ccccc21 [Carbamazepine]
[1]; 1 µM
  fiber score / MBP score: 0.735
[1]; 5 µM
  fiber score / MBP score: 0.902
[2]; 1 µM
  myelination: 2.28 (inactive)
[2]; 5 µM
  myelination: 2.05 (inactive)
